From PubChem
The list is not random: actives were taken first. Their share in the collection is about 1.8%.
SSB-PriA inh = inhibitors of Klebsiella pneumoniae PriA binding to SSB C-terminal tail; AlphaScreen SSBct-PriA binding, biotinylated peptide; inhibition, % at 33 µM; 0.6% of 430,000 active; AID 1272365; in the data active = inhibition mostly above about 37%, no sharp cut-off; inactive = mostly below about 20%
PrP 5UTR inh = inhibition of PrP 5' UTR reporter expression. cell-based PrP 5' UTR mRNA reporter, plate reader. AID 488862. 0.35% of 340,000 active. inhibition, % (concentration not given with the values); in the data active = inhibition above about 52%
PfHsp40 rescue = restores yeast growth despite PfHsp40 toxicity | S. cerevisiae expressing PfHsp40, growth rescue, ATP luminescence | growth rescue, % at 12.5 µM | 0.68% of 340,000 active; in the data active = growth rescue above about 28%, passing the limit was not always enough;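 also: yeast W303a lacking pdr1 and pdr3 grown in galactose medium; growth measured after three days at 30 °C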
PrPC surface inh = inhibitors of human cell surface prion protein PrPC | AID 720596 | TR-FRET read-out | 0.43% of 370,000 active | inhibition, % at 13.8 µM; in the data active = inhibition above about 24%
MazF activator = increases E. coli MazEF RNase cleavage of RNA | activation, % at 20 µM | 0.32% of 350,000 active | FAM/BHQ RNA-DNA oligo cleavage fluorescence, 5 h | AID 504720; in the data active = activation above about 50%
Target sequence (P0AE70 whole entry, looked up): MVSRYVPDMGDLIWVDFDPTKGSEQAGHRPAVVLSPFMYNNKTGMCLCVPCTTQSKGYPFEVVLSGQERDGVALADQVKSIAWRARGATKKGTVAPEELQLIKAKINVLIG
A number is an active result; – = inactive; · = not tested or not shown; + = active, no number.

SMILES	SSB-PriA inh	PrP 5UTR inh	PfHsp40 rescue	PrPC surface inh	MazF activator
CCC(=O)c1cn(CC(=O)Nc2cccc(C)c2C)c2ccccc12	–	–	–	–	–
Cc1ccc(-n2c(-c3nn(C)cc3Cl)n[nH]c2=S)cc1	–	–	–	–	–
COc1ccc(Nc2nc(NC(C)(C)C)nc(N3CCCC3)n2)c(OC)c1	44	–	–	–	–
Oc1c(Cl)cccc1Cc1cc(Cl)cc(Cl)c1O	–	–	406.5	–	–
O/N=C\c1ccccc1Oc1ccc(F)cc1	·	–	59	–	–
C=C1C(=O)OC2CC1C(O)CC(C)=CCCC(C)=CC(O)CC2C (stereo not given)	·	–	–	33	–
O=S(=O)(Nc1ccn(-c2ccccc2)n1)c1ccc(Br)cc1	–	–	60	–	–
COc1ccc(C2=Nc3ccccc3NC(=O)C2N(Cc2ccc(F)cc2)C(=O)c2ccco2)cc1 (stereo not given)	·	·	·	–	·
Cc1cc(NS(=O)(=O)c2ccc(CC(C)C)cc2)no1	–	–	40	–	–
CCc1c(C(=O)NC2CCCc3ccccc32)[nH]c(C)c1C(C)=O (stereo not given)	–	–	–	–	–
Nc1nn2c(-c3ccccn3)nnc2s1	60	·	·	·	·
O=C(NCc1ccccc1F)c1ccc2c(c1)OCO2	–	–	–	–	–
CCOC(=O)c1c(NC(NC(=O)c2ccco2)C(=O)c2ccccc2)sc2c1CCCC2 (stereo not given)	–	·	·	·	·
COc1ccc(NS(=O)(=O)c2ccc(NC(=O)c3ccc(CN4CCOCC4)cc3)cc2)cc1	–	–	49.9	–	–
Cc1cc(C)c(C)c(S(=O)(=O)NCc2cccnc2)c1C	–	–	–	–	–
Cc1cccc(OCc2nc(-c3ccccn3)n[nH]2)c1	90	–	–	–	–
Cc1ccc(-c2cc(=O)n(CC(=O)NCc3ccncc3)cn2)cc1	–	·	·	·	·
COc1ccc(-c2cn3c(CCC(=O)Nc4ccc5c(c4)OCO5)csc3n2)cc1	38	·	·	·	·
COc1cc(N=C2C(=O)N3c4c(cccc42)C(C)=CC3(C)C)cc(OC)c1	–	–	–	–	–
O=C(NCc1cc(-c2ccco2)on1)c1ccc(Br)o1	39	·	·	·	·
O=C(CC(NCc1ccccn1)C(=O)O)Nc1ccccc1Cl (stereo not given)	97	–	–	–	–
COc1ccc(C(=O)N(C)C(C)c2nccs2)cc1OC1CCN(C(C)=O)CC1 (stereo not given)	·	·	·	–	–
CCOC(=O)CSc1nnc(NC(=O)c2cccc(S(=O)(=O)N3CCCCCC3)c2)s1	–	–	–	–	–
COc1ccc(N=Nc2c(C)n[nH]c2C)cc1	–	–	–	–	–
CC(C)CC(C(=O)OCC(=O)N1CCN(c2ccccc2)CC1)N1C(=O)c2ccccc2C1=O (stereo not given)	–	–	–	–	–
SMILES	SSB-PriA inh	PrP 5UTR inh	PfHsp40 rescue	PrPC surface inh	MazF activator
Cc1cccc(CC(=O)Nc2cc(C)nn2-c2nc(C)cc(=O)[nH]2)c1	51	·	·	·	·
Cc1nonc1NC(=O)CSc1nc(CCC2CCCC2)nc2ccccc12	–	–	–	–	–
O=C(O)CSc1nc2ccc(Br)cc2[nH]1	–	–	–	–	–
O=[N+]([O-])c1ccc(C(=Nc2cccc3ccccc23)N2CCOCC2)cc1	48	–	–	–	–
CCC(C)Nc1ccc(NC(C)CC)cc1 (stereo not given)	40	–	–	·	–
CC1=C(SCCC#N)S/C(=C2\SC(C)=C(SCCC#N)S2)S1	54.1	–	–	–	–
O=C(Nc1ccc(C(=O)Oc2ccccc2)c(O)c1)c1ccco1	–	·	–	–	–
Cn1c(=O)c(C(=O)NCc2ccccc2Cl)c(O)c2ccccc21	–	–	–	–	54
Cc1ccc(OCc2nc(-c3ccccn3)n[nH]2)cc1	109	–	–	–	–
CS(=O)(=O)N1c2cccc3cccc(c23)S1(=O)=O	–	–	48	–	–
Cc1ccc(C(=O)c2cc([N+](=O)[O-])ccc2N2CCOCC2)cc1	–	–	–	–	–
Cc1ccc(C(=O)Nc2ccc3ccccc3n2)cc1	–	–	–	–	–
CCCCc1cn(C[C@H]2CC[C@@H]([C@@H]3CC[C@H](Cn4cc(CCCC)nn4)O3)O2)nn1	–	–	–	–	–
CCOc1ccc(S(=O)(=O)NCC2CCN(C3CCCC3)CC2)cc1	–	·	·	·	·
CCC1(CC)Cc2ccccc2-c2nc(NN)[nH]c(=O)c21	–	–	–	–	–
CC(=O)Nc1cc(N=Cc2ccc(O)cc2O)c(Cl)cc1Cl	–	–	–	·	129.7
N#Cc1ccccc1Sc1ccccc1C(=O)Nc1nc(-c2ccccn2)cs1	–	·	·	·	·
O=[N+]([O-])c1cccnc1Sc1ccc(Br)cc1	48	–	–	–	–
Cc1cc(NC(=O)c2cc(-c3cccs3)nc3ccccc23)no1	–	–	–	–	–
